Out of some 200,000 compounds screened, about 18,000 (9%) were called active. This excerpt belongs to a sample that is enriched for actives. A number with no mark means an inactive call. Rule as the data show it: active = inhibition above about 50%; inactive = the rest.
Assay: Leishmania major promastigote growth inhibition, primary screen (AID 1063);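 also: promastigotes grown with compound for 44 hours at 28 °C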
Conditions: Leishmania major promastigotes, resazurin fluorescence viability; at 10 µM; active compounds read high
Work on Cc1ccc(CSc2nc3[nH]ncc3c(=O)[nH]2)cc1 yielded an inhibition of -3.25%. For COc1ccc(S(=O)(=O)N2CCC(C(=O)N3CCOCC3)CC2)cc1OC, the inhibition was -6.25%. For O=C1/C(=C\c2ccccc2Cl)SC(=S)N1CCC(=O)N1CCCc2ccccc21, the inhibition was 97.9% (active). Compound CC(C)N(Cc1nc(-c2ccc3c(c2)OCO3)no1)CC1CCC(=O)N1 (stereo not given) has an inhibition of -6.4%. In the case of CCCCCOc1ccc(CSC2=NCCN2)cc1[N+](=O)[O-], the inhibition is reported as 88.3% (active). With O=C(NCCCN1CCOCC1)c1cc(-c2ccc(Cl)cc2)on1 the inhibition was 59.5% (active). For CC(O)c1cccc(NC(=O)Cc2cccc3ccccc23)c1 (stereo not given), the inhibition was 4.7%. With Cc1cc(C)c(NC(=O)CS(=O)CC(=O)Nc2cccnc2)c(C)c1 (stereo not given) the inhibition was -5.42%. Work on COc1ccc(OC)c(-c2csc(NC(=O)C3=NNC(=O)CC3)n2)c1 yielded an inhibition of -4.28%. With CN(C)c1ccc(C(=S)N2CCN(C(=S)Nc3ccc(Cl)cc3)CC2)cc1 the inhibition was -3.85%. Compound COC(=O)CCC(=O)N1CCCC(CO)(Cc2ccccc2)C1 (stereo not given) has an inhibition of -4.47%. Compound CCC(C)NC(=O)Cn1nc(C(F)(F)F)c2c1CCC2 (stereo not given) has an inhibition of -5.4%. Work on COc1ccc(C(=O)Nc2ccccc2C(=O)N/N=C/c2ccccc2OC)cc1 yielded an inhibition of 6.31%. Compound O=C1N/C(=N\N=C\c2ccco2)SC1Cc1ccc(F)cc1 (stereo not given) has an inhibition of -16.9%. O=C(c1ccccc1Cl)N(Cc1ccccc1F)N1C(=O)CCCC1=O showed an inhibition of -3.99%. In the case of Cc1cc(C)n(CC(O)CN(c2ccccc2)S(=O)(=O)c2ccc3ccccc3c2)n1 (stereo not given), the inhibition is reported as 61.1% (active). In the case of CCCSC(=S)NC1CCS(=O)(=O)C1 (stereo not given), the inhibition is reported as 100% (active). In the case of COC(=O)CSc1ccc2nnc(CCNS(=O)(=O)c3ccc(C)cc3)n2n1, the inhibition is reported as 2.97%. For Cn1c(N)c(C(=O)COC(=O)c2ccccc2NCc2ccco2)c(=O)n(C)c1=O, the inhibition was -3.53%. Compound CCN(C(=O)Cc1nc(N)n[nH]1)C1(C(=O)Nc2ccccc2)CCCCC1 has an inhibition of -8.2%. In the case of Cc1ccc2c(Cl)c(C(=O)NCCCn3ccnc3)sc2c1, the inhibition is reported as 99.3% (active). Work on CC(=O)c1c(O)cc2n(c1=O)-c1ccc(Cl)cc1C2(C)C yielded an inhibition of -6.77%. With Cc1ccc(NC(=S)N(CCN(C)C)Cc2cccs2)cc1C the inhibition was 23.8%. Work on CCOc1ccc(C(=O)Nc2cccc(-c3ccc4nncn4n3)c2)cc1 yielded an inhibition of -2.57%. Work on Cc1c(C(=O)O)nnn1-c1nonc1N yielded an inhibition of -0.68%. C=CCn1c(=NC(=O)c2cccs2)sc2cc(NC(C)=O)ccc21 showed an inhibition of 9.06%. In the case of CC(C)(C)NC(=O)C(=O)NN=C1CCCCCCC1, the inhibition is reported as 9.68%. O=C(Nc1ccc(Cl)cc1)C1c2cccc[n+]2CC(=O)N1Cc1ccc2c(c1)OCO2 (stereo not given) showed an inhibition of -2.66%. Work on CCOc1ccccc1NC(=O)c1cccnc1 yielded an inhibition of -2.23%. For O=C1/C(=C\c2cccnc2)CN(Cc2ccccc2)C/C1=C\c1cccnc1, the inhibition was 100% (active). Work on Cc1ccc(S(=O)(=O)N2CCN(Cc3cccc(C)c3O)CC2)cc1 yielded an inhibition of -1.84%. Compound O=C(c1cccc(S(=O)(=O)N2CCOCC2)c1)N1CCOCC1 has an inhibition of -2.4%. For COc1ccc(C(=O)NC(=S)NNC(=O)CCc2ccccc2)cc1, the inhibition was 93.2% (active). With OC(COc1ccc2ccccc2c1)Cn1cncn1 (stereo not given) the inhibition was -2.08%. For Cc1cccc(OCC(O)CN2CCN(CCN3C(=O)c4cccc5cccc(c45)C3=O)CC2)c1C (stereo not given), the inhibition was 99.9% (active). COc1ccc(/C=N/NC(=O)c2ccccc2)cc1OS(=O)(=O)c1ccccc1 gave an inhibition of 4.68%. In the case of Cc1c(C=O)n(C)n(-c2ccccc2)c1=O, the inhibition is reported as 0.34%. With COc1ccc(/C=N/NC(=O)c2cccc(C(F)(F)F)c2)cc1 the inhibition was 12%. Compound CCC(=O)c1ccc(OCC(O)CN2C(=O)NC(C)(C)C2=O)cc1 (stereo not given) has an inhibition of -2.21%. With Cc1ccc(NC(=S)NCCN2CCOCC2)cc1 the inhibition was 2.32%. Compound CCOC(=O)c1cnc2c(c(C)nn2CC)c1Cl has an inhibition of 6%. With C=CCc1cccc2cc(C(=O)Nc3ccc(NC(C)=O)cc3)c(=O)oc12 the inhibition was -6.83%. In the case of O=C(Cc1ccc(S(=O)(=O)N2CCCC2)s1)NC1CCCCCC1, the inhibition is reported as 93.5% (active). For CC(Sc1cccc[n+]1[O-])C(=O)Nc1cccc(S(=O)(=O)N2CCOCC2)c1 (stereo not given), the inhibition was -4.48%. With Cc1cc(C)c(S(=O)(=O)NCCCN2CCOCC2)cc1Br the inhibition was 94.6% (active). Cc1c(NC(=S)NC(=O)CCc2ccccc2)c(=O)n(-c2ccccc2)n1C showed an inhibition of -2.93%. Compound CC1CC(C)CN(C(=O)CSc2ccsc2[N+](=O)[O-])C1 (stereo not given) has an inhibition of 8.96%. For CNC(=O)COC(=O)c1cc(-c2ccc(OC)cc2)nc2ccccc12, the inhibition was 6.03%. For NC(=O)c1ccc(NC(=O)COC(=O)C(Cc2ccccc2)NC(=O)c2ccccc2)cc1 (stereo not given), the inhibition was 1.11%. O=C(COC(=O)c1cnc(Cl)c(Cl)c1)NCc1ccco1 gave an inhibition of -5.74%. Compound S=C(NC1CCCCC1)NN1CCOCC1 has an inhibition of -1.39%. In the case of COc1ccccc1CC(=O)Nc1ccc(F)cc1F, the inhibition is reported as -6.42%. Compound CN1CCN(CC(=O)Nc2cccc([N+](=O)[O-])c2)CC1 has an inhibition of -5.42%. In the case of Cc1nnc(SCC(=O)N/N=C/c2cn(-c3ccccc3)nc2-c2ccc(F)cc2)n1-c1ccccc1, the inhibition is reported as -0.75%. Compound Oc1ccccc1C=NC1CCCCC1N=Cc1ccccc1O (stereo not given) has an inhibition of -8.81%. With COc1cccc2sc(NNC(=O)c3nc4ccccc4s3)nc12 the inhibition was 48.5%. With CCOc1ccc(-n2c(O)c(/C=N/Nc3nc(C)cc(C)n3)c3ccccc3c2=O)cc1 the inhibition was 14%. Compound Cc1ccc(C)c(NC(=O)CSc2nnc(Cc3cccn3C)n2-c2ccc(F)cc2)c1 has an inhibition of -0.8%. In the case of NC(=O)COc1ccc(NC(=O)c2ccccc2-c2ccccc2)cc1, the inhibition is reported as 10.2%. O=C(CC1CCCCC1)NCc1ccc(F)cc1 gave an inhibition of -12.7%. With CCOC(=O)c1c(C2CC2)csc1NC(=O)CSCc1c(C)noc1C the inhibition was 100% (active). Work on COCCCN(C(=S)Nc1c(C)cc(C)cc1C)C(C)c1ccncc1 (stereo not given) yielded an inhibition of 1.38%. Work on O=S1(=O)CCN(Cc2ccccc2Cl)CC1 yielded an inhibition of -4.67%. With O=C(CC(=O)Nc1ccc(Cl)c(Cl)c1)N/N=C/c1ccc(O)cc1 the inhibition was 59.3% (active). In the case of Cc1nc2nc[nH]n2c(=O)c1C/C=C/c1ccccc1, the inhibition is reported as -0.45%.

From PubChem BioAssay AID1063 (University of Pittsburgh Molecular Library Screening Center, 2008)
